High-throughput results (PubChem BioAssay)
ST2 IL33 inh = blocks human ST2 binding to IL-33. AlphaLISA ST2-Fc/biotin-IL-33 interaction, 1 h. inhibition, % for hits at 17 µM. 78,000 tested, 2.3% active; in the data active = inhibition above about 30%
Target sequence (Q01638 whole entry, looked up): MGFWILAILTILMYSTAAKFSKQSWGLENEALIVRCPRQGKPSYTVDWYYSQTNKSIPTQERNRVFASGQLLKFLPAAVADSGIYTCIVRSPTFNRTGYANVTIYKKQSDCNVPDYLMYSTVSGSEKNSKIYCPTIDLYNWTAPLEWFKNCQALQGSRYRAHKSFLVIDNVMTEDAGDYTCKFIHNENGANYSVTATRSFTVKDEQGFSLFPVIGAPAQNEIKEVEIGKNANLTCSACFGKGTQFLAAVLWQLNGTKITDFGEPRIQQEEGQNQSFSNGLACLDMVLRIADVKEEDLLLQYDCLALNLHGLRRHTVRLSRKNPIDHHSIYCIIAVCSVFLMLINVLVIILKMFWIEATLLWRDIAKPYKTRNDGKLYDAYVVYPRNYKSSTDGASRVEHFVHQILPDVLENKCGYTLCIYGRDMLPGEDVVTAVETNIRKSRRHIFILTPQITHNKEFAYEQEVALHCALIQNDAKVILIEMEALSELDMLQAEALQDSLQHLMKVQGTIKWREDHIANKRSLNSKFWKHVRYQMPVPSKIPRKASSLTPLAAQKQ
* marks the source's active call; other numbers are inactive results; i = inactive. The entries come from a sample that favours hits as a whole.

SMILES	ST2 IL33 inh
CC(=O)N1CCC(N2C[C@@H]3C[C@H](C2)c2ccc(NC(=O)c4ccco4)c(=O)n2C3)CC1	i
C=C[C@H]1CN2CC[C@H]1C[C@@H]2CNC(=S)Nc1ccccc1	i
O=C(CN1CCCN(Cc2ccccc2Cl)S1(=O)=O)N1CCCC1	i
Cc1ccc(CN2CCN(c3ccc(Cl)cc3)CC2)cc1	i
CCn1nc(C)c(NC(=O)CN2C[C@@H]3C[C@H](C2)c2cccc(=O)n2C3)c1C	i
Oc1cccc(CN2CCN(c3ccc(F)cc3)CC2)c1	i
COc1ccccc1-c1cc([C@H]2CN3CC[C@H]2C[C@@H]3CNC(=O)NC(C)C)n(C)n1	i
N#CC1=C(N)Oc2n[nH]c(-c3ccc(F)cc3)c2C1c1ccc(F)cc1 (stereo not drawn)	32%*
CN(C)c1ccc(CN2CC=C(c3ccc(F)cc3)CC2)cc1	40%*
CCN(CC)C(=O)c1ccc(N2C(=O)C3CC=C(Cl)CC3C2=O)cc1 (stereo not drawn)	i
O=[N+]([O-])c1ccc(C(Cl)Cl)o1	64%*
CSc1ccc(-c2ccc3n(c2=O)C[C@H]2C[C@@H]3CN(C(=O)c3ccncc3)C2)cc1	i
COCCNC(=S)NC[C@H]1C[C@@H]2CCN1C[C@@H]2CN1CCCCC1	i
CN(C)c1ccc(N2CCNCC2)c([N+](=O)[O-])c1	i
COc1ccc(CN2CCN(Cc3ccccc3)CC2)c(C)c1C	34%*
O=c1c2ccccc2nc(-c2ccccc2)n1-c1ccccc1Cl	i
c1ccc(CN2CCN(c3ccccc3)CC2)cc1	i
C#C[C@H]1CN2CC[C@H]1C[C@@H]2CNC(=S)Nc1cccc2ccccc12	i
Fc1ccc(N2CCN(Cc3ccccc3)CC2)cc1	i
O=c1c2ccccc2nc(/C=C/c2cc(Br)ccc2O)n1-c1cccc(O)c1	i
Cc1nc(CN2CCN(C(=O)COc3c(C)ccc(C)c3C)CC2)no1	i
CC1CCN(c2cc(Br)c([N+](=O)[O-])cc2F)CC1	45%*
CN(C)CC(=O)N1C[C@@H]2C[C@H](C1)c1ccc(-c3ccc4ccccc4c3)c(=O)n1C2	i
Cc1ccnc(-n2c(C)nc3ccccc3c2=O)c1	i
O=C(NCCSc1ccccn1)C1CC2(CCNCC2)CN1 (stereo not drawn)	i
SMILES	ST2 IL33 inh
CS(=O)(=O)NC[C@H]1C[C@@H]2CCN1C[C@@H]2CN1CCN(c2ccccc2)CC1	i
Fc1ccc(N2CCN(Cc3ccc(F)c(Br)c3)CC2)cc1	i
COc1ccccc1-c1ccc(N2C[C@@H]3C[C@H](C2)c2cccc(=O)n2C3)nn1	i
COc1ccccc1N1C(=O)C2[C@H](C1=O)[C@@]1(Cl)C(Cl)=C(Cl)[C@@]2(Cl)C1(Cl)Cl (stereo partly drawn)	i
CCN(CC)C(=O)c1ccc2c(c1)N(CC(=O)O)C(=O)C1CCCCN21 (stereo not drawn)	i
CCN1CCN(Cc2ccc(OC)c(C)c2C)CC1	i
C=CCN(C)C[C@H]1CN2CC[C@H]1C[C@@H]2CNS(=O)(=O)c1cccs1	i
Cc1ccc(C)c(N2CCN(Cc3ccccc3O)CC2)c1	i
COC(=O)c1cccc(NC(=S)NC[C@H]2C[C@@H]3CCN2C[C@@H]3c2cc(-c3ccc(OC)c(OC)c3)nn2C)c1	i
COc1ccccc1NC(=O)N1C[C@@H]2C[C@H](C1)c1ccc(-c3ccc(Cl)cc3)c(=O)n1C2	i
CCc1ccccc1NC(=O)CN1C(=O)C(C)N=C(c2ccccc2)c2ccccc21 (stereo not drawn)	i
O=S(=O)(NC[C@H]1C[C@@H]2CCN1C[C@@H]2CN1CCN(c2ccc(F)cc2)CC1)c1ccccc1	i
CC(=O)Nc1ccc(-c2ccc3n(c2=O)C[C@H]2C[C@@H]3CN(C(=O)c3ccncc3)C2)cc1	i
O=[N+]([O-])c1cc(Cl)ccc1N1CCN(Cc2ccccc2)CC1	31%*
CCOC(=O)c1nc2ccccc2c(=O)n1-c1cc(Cl)c(OC)cc1OC	i
O=C(c1ccc2c(Cl)c3c(nc2c1)CCCC3)N1CCC2(CC1)OCCO2	i
N#Cc1c(Cl)c(Cl)nc(N2CCCNCC2)c1Cl	43%*
COc1ccc(CN2CCN(c3ccccc3)CC2)c(OC)c1	i
CC(C)(C)c1ccc(OCCNc2ccc([N+](=O)[O-])c3cccnc23)cc1	55%*
CC[C@H]1CN2CC[C@H]1C[C@@H]2CNC(=S)NCCOC	i
CCOP(=S)(OCC)N1CCOCCOCCOCCOCC1	i
COc1cc(/C=C/[N+](=O)[O-])c(OC)cc1C	42%*
Cc1o[nH]c(=O)c1CC(N)C(=O)O (stereo not drawn)	i
O=c1cccc2n1C[C@H]1C[C@@H]2CN(Cc2ccc([N+](=O)[O-])cc2)C1	i
COc1ccc(-c2cc([C@H]3CN4CC[C@H]3C[C@@H]4CNC(=S)Nc3ccc(F)cc3)n(C)n2)cc1OC	i
SMILES	ST2 IL33 inh
O=[N+]([O-])c1cccc(CN2CCN(c3ccc(Cl)cc3)CC2)c1	47%*
C[Se]C[C@H](N)C(=O)O	i
COc1ccc(N2CCN(Cc3cccc([N+](=O)[O-])c3)CC2)cc1	i
CC(C)[C@@H](C)/C=C/[C@@H](C)[C@H]1CC[C@@H]2[C@]1(C)CCC1[C@]23C=C[C@]2(C[C@@H](O)CC[C@]12C)OO3 (stereo partly drawn)	i
Fc1ccc(CN2CCN(c3ccccc3)CC2)c(F)c1	i
Cc1ccc(S(=O)(=O)NC[C@H]2C[C@@H]3CCN2C[C@@H]3CN2C[C@@H]3C[C@H](C2)c2cccc(=O)n2C3)cc1	i
CN1CCN(C[C@H]2CN3CC[C@H]2C[C@@H]3CNC(=O)c2ccccc2)CC1	i
O=C(O)c1cccc2c1NC(C(=O)O)C1CC(Sc3ccccc3[N+](=O)[O-])C(Cl)C21 (stereo not drawn)	96%*
COc1ccc(CN(C)C)c(OC(=O)N(C)C)c1	i
Cn1nc(-c2cccs2)cc1[C@H]1CN2CC[C@H]1C[C@@H]2CNC(=O)Nc1cccc(C#N)c1	35%*
Fc1ccc(CN2CCN(c3ccccc3)CC2)cc1	i
COCCNC(=O)[C@H]1CN2CCC1C[C@@H]2Cn1cc(C(C)(C)C)nn1 (stereo partly drawn)	i
CCOC(=O)c1c(C)n(C2CCCCC2)c2ccc(OC(C)=O)cc12	i
Cc1cc(C=O)c(C)n1C1CCCCC1	30%*
CN1C(=O)C(=Cc2cn(C)c3ccccc23)C(=O)N(C)C1=O	i
COc1ccc(N2CCN(Cc3ccc(Cl)cc3Cl)CC2)cc1	36%*
CN(N=O)c1ccc(O)c(O)c1	69%*
COc1ccc(CN2CCN(CCO)CC2)cc1C	i
COc1ccc2c(c1)O/C(=C\c1ccccc1)C2=O	i
CN1CCC2(CC1)CN(C(=O)c1cc(=O)[nH]c(=O)[nH]1)CCCN2C	i
CN(C)c1ccc(CN2CCN(c3ccc(F)cc3)CC2)cc1	38%*
C=C[C@H]1CN2CC[C@H]1C[C@@H]2CNC(=S)Nc1cc(OC)cc(OC)c1	i
COc1ccc(S(=O)(=O)NC[C@H]2C[C@@H]3CCN2C[C@@H]3CN2CCN(c3ccc(F)cc3)CC2)cc1	i
O=[N+]([O-])c1ccc(N2CCN(Cc3ccc(Br)cc3)CC2)cc1	i
CC(C)CNC(=S)NC[C@H]1C[C@@H]2CCN1C[C@@H]2c1cc(-c2ccccc2)nn1C	i
COc1cccc(CN2CCN(c3ccccc3F)CC2)c1	i
